These results are taken from PubChem BioAssay (NCI).

This is part of a sample that, as a whole, favours compounds with a hit. Of some 83,000 tested, about 20% had one in any assay.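 How to read the values: 0–100, growth inhibition (40 = 60% inhibited); 0, no net growth; -100 to 0, cell death (-40 = 40% of starting cells died; -100 = all dead).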 Values without a mark were called inactive. The source made the active and inactive calls. How the source made its calls: active means growth percent below 10; inactive means the rest.

Test systems include T-47D breast; BT-549 breast; MDA-MB-435 melanoma; SW-620 colon; MCF7 breast; HCT-116 colon; HCC-2998 colon; KM12 colon.
What all share (test): NCI-60 one-dose screen, 48 h (100 = growth as untreated, 0 = no growth, -100 = all killed)
Common to all, as to conditions: 10 µM unless noted

Regarding `CC(C)(C)n1cc(-c2ccnc(NCCCNS(=O)(=O)c3cccc4ccccc34)c2)c(-c2cccc(F)c2)n1`, the growth was 34% in the test on T-47D breast; 65.4% in the test on BT-549 breast; 90.4% with MDA-MB-435 melanoma; 92.4% with SW-620 colon; 52.9% in the test on MCF7 breast; 53.5% in the test with HCT-116 colon. In addition, the growth with HCC-2998 colon was 82.8%; with KM12 colon it was 76.6%.

As to `O=c1nc(-c2ccccc2)c2cc(-c3ccc(C(F)(F)F)nc3)ccc2[nH]1`, the growth with T-47D breast is 95.3%; in the test with BT-549 breast, 99.3%; with MDA-MB-435 melanoma, 104%; in the test with SW-620 colon, 101%; in the test with MCF7 breast, 86.8%; in the test on HCT-116 colon, 92.4%. For the same compound, the growth with HCC-2998 colon is 105%; in the test with KM12 colon, 91.1%.

Turning to `CCN(CC)Cc1cc(Nc2ccnc3cc(Cl)ccc23)ccc1O`, the growth in the test on T-47D breast is 100%; in the test with BT-549 breast, 95.5%; in the test with MDA-MB-435 melanoma it was 97.8%; with SW-620 colon it was 88.4%; in the test on MCF7 breast, 86.9%; in the test with HCT-116 colon, 79.7%. Further, the figures for the growth with HCC-2998 colon and in the test with KM12 colon were 93.2% and 87.7%, respectively.

As for `Oc1c(CN2CCOCC2)cc(COCc2ccccc2)c2cccnc12`, the growth is 10.4% in the test with T-47D breast; 36.4% in the test on BT-549 breast; 46.8% in the test on MDA-MB-435 melanoma; 28.9% in the test with SW-620 colon; 9.26% (active) with MCF7 breast; 21.6% in the test on HCT-116 colon. The results for the growth in the test on HCC-2998 colon and in the test with KM12 colon were 54.2% and 35.6%, respectively.

As to `CN(CCC(=O)c1ccccc1)CCC(=O)c1ccccc1`, the growth in the test on T-47D breast was 113%; in the test on BT-549 breast, 79.7%; with MDA-MB-435 melanoma, 102%; in the test with SW-620 colon it was 99.8%; in the test on MCF7 breast, 70.2%; with HCT-116 colon, 93.3%. For the same compound, the figures for the growth in the test with HCC-2998 colon and with KM12 colon were 93.3% and 98.7%, respectively.

`COC(=O)c1c2c(c(C)[n+]([O-])c1C)C(=O)C(NCc1cccc(Cl)c1)=CC2=O`: the growth with T-47D breast was 6% (active); in the test with BT-549 breast, 49.3%; in the test on MDA-MB-435 melanoma it was -68.5% (active); in the test with SW-620 colon, 7.1% (active); in the test on MCF7 breast, -36% (active); with HCT-116 colon, 1.18% (active). Besides, the growth was 15.3% in the test on HCC-2998 colon and 17.7% with KM12 colon.

For the compound `C=C1CC[C@@H]2C(C)(C)[C@@H](O)CC[C@@]2(C)[C@@H]1COc1ccc2ccc(=O)oc2c1`, the growth is -12.4% (active) in the test with T-47D breast; 72.7% in the test on BT-549 breast; 81.5% in the test on MDA-MB-435 melanoma; 99.4% in the test on SW-620 colon; 50.2% in the test on MCF7 breast; 76.6% in the test with HCT-116 colon. Besides, the growth is 92.3% in the test with HCC-2998 colon and 70% in the test on KM12 colon.

Regarding `Oc1ccc(/C=C/c2ccc(O)cc2)cc1`, the growth is 69% in the test on T-47D breast; 18.7% in the test on BT-549 breast; 52.8% with MDA-MB-435 melanoma; 65.4% in the test on SW-620 colon; 33.1% with MCF7 breast; 47% in the test with HCT-116 colon. For the same compound, the growth in the test with HCC-2998 colon was 96.4%; in the test on KM12 colon, 45.5%.

As to `O=C1/C(=C/c2ccccn2)NC(=S)N1c1ccccc1Cl`, the growth is 44.1% in the test with T-47D breast; 83.8% in the test on BT-549 breast; 67.4% in the test with MDA-MB-435 melanoma; 37.9% with SW-620 colon; 32.9% in the test with MCF7 breast; 12.2% in the test with HCT-116 colon. Besides, the results for the growth with HCC-2998 colon and in the test on KM12 colon were 85.9% and 67.4%, respectively.

Consider `Nc1nc(N)c2c(n1)NC(c1ccc(Cl)cc1)C1CCc3ccccc3C1=N2` (stereo not drawn), for which the growth in the test on T-47D breast is 52.6%; in the test on BT-549 breast, 83.2%; in the test on MDA-MB-435 melanoma it was 44.2%; in the test on SW-620 colon, 63.8%; in the test on MCF7 breast, 24.8%; in the test on HCT-116 colon, 31.8%. Also, the values for the growth with HCC-2998 colon and in the test on KM12 colon were 75.6% and 55.4%, respectively.

With `CN1CCN(CC(=O)Nc2ccc3ncnc(Nc4ccc(Oc5cccc(C(F)(F)F)c5)c(Cl)c4)c3c2)CC1`, the growth in the test on T-47D breast was 44.4%; in the test on BT-549 breast it was 73.1%; with MDA-MB-435 melanoma, -86% (active); with SW-620 colon it was -68% (active); with MCF7 breast it was -51.3% (active); in the test on HCT-116 colon, 6.69% (active). The growth in the test with HCC-2998 colon was -5.89% (active); with KM12 colon, 23.5%.

Take `O=C(CN1CCN(c2cc3c(cc2F)c(=O)c(C(=O)O)cn3C2CC2)CC1)N/N=C/c1ccco1`: the growth in the test on T-47D breast is 86.8%; in the test on BT-549 breast, 95.2%; in the test with MDA-MB-435 melanoma, 102%; with SW-620 colon, 99.6%; in the test on MCF7 breast, 87.1%; in the test on HCT-116 colon, 97.1%. In addition, the growth in the test with HCC-2998 colon is 107%; with KM12 colon, 102%.

Regarding `C=C1C(=O)O[C@H]2[C@H]1CC/C(CNC(=O)c1c[nH]c3ccc(F)cc13)=C\CC[C@@]1(C)O[C@@H]21`, the growth is -39.6% (active) in the test with T-47D breast; 13% in the test with BT-549 breast; 3.64% (active) in the test on MDA-MB-435 melanoma; -48.9% (active) with SW-620 colon; -26.3% (active) with MCF7 breast; -49.1% (active) in the test with HCT-116 colon. Moreover, the results for the growth in the test on HCC-2998 colon and with KM12 colon were -79.3% (active) and 42.4%, respectively.

Regarding `O=C(C1=Cc2cc3ccccc3n2Cc2cnnn21)c1ccc(O)cc1`, the growth is 44.9% with T-47D breast; 54.8% with BT-549 breast; -7.67% (active) in the test with MDA-MB-435 melanoma; 28.7% with SW-620 colon; 34.3% in the test with MCF7 breast; 46.4% with HCT-116 colon. Besides, the results for the growth with HCC-2998 colon and in the test with KM12 colon were 83.8% and 29.5%, respectively.

As for `COc1ccc(Oc2nc(Nc3ccc(N4CCOCC4)cc3)ncc2NC(=O)Nc2cc(OC)cc(OC)c2)cc1`, the growth is 48.8% in the test with T-47D breast; 12.5% in the test with BT-549 breast; 6.76% (active) with MDA-MB-435 melanoma; 19.6% in the test with SW-620 colon; 41.7% in the test with MCF7 breast; -55.5% (active) with HCT-116 colon. Further, the growth in the test on HCC-2998 colon is 9.48% (active); in the test with KM12 colon it was 24%.

On to `CO[C@H](C(=O)[C@@H](O)[C@@H](C)O)[C@@H]1Cc2cc3cc(O[C@H]4C[C@@H](O[C@H]5C[C@@H](O)[C@H](O)C(C)O5)[C@H](O)C(C)(O)O4)cc(O)c3c(O)c2C(=O)[C@H]1O[C@H]1C[C@@H](O[C@H]2C[C@@H](O[C@H]3C[C@@H](OC)[C@H](O)C(C)O3)[C@@H](O)C(C)O2)[C@H](O)C(C)O1` (stereo partly drawn), for which the growth in the test on T-47D breast is 13.5%; in the test with BT-549 breast, 4.37% (active); in the test on MDA-MB-435 melanoma, 24.8%; in the test with SW-620 colon it was 34%; with MCF7 breast it was 6.89% (active); in the test with HCT-116 colon, 6.03% (active). The growth in the test on HCC-2998 colon was 39.9%; in the test with KM12 colon, 14.9%.
